Molecules are shown by their SMILES. Inconclusive results are not listed. A number with no mark means an inactive call. Active and inactive are the calls of the source. Calls follow the shape of the dose curve; as a rule, active = well fitted cell-killing curve with a large enough effect; inconclusive = small, poorly fitted or top-dose-only effect; inactive = flat fitted curve, though single readings scatter.

The values that follow come from PubChem BioAssay (NCATS).
Potency is read from the fitted curve at half-maximal effect.

A short description of this assay: Cell Viability - LYMP2-025 (AID 976).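 As to activity change, negative = cytotoxicity: plate controls were DMSO only for no effect and tetraoctylammonium bromide control for full effect.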 The conditions noted are these: LYMP2-025 lymphoblastoid cell viability; series mostly up to 92.2 µM; activity change, negative = cytotoxicity: at the top concentration. The text has this:
NIH Chemical Genomics Center [NCGC]
NIH Molecular Libraries Screening Centers Network [MLSCN]
National Institutes of Environmental Health Sciences [NIEHS]
National Toxicology Program [NTP]
We have developed a 1536-well cell-based assay for quantitative high throughput screening (qHTS) against a number of cell lines to determine in vitro cytotoxicity of small molecules. This particular assay uses a human lymphoblastoid cell line (LYMP2-025) purchased from Coriell Institute for Medical Research.
NCGC Assay Protocol Summary:
The CellTiter-Glo luminescent cell viability assay (Promega) is a homogeneous method to measure the number of viable cells in culture. The end point readout of this assay is based on quantitation of intracellular ATP, an indicator of metabolic activity, using the luciferase reaction. Luciferase catalyzes the oxidation of beetle Luciferin to oxyluciferin and light in the presence of ATP. The luminescent signal is proportional to amount of ATP present.
Using the CellTiter-Glo luminescent cell viability assay, the amount of cellular ATP was measured in the lymphoblastoid cell line with complete culture medium following compound treatment for 24 hours. The assay was performed in opaque white Kalypsys 1536-well plates. In the screen, tetraoctylammonium bromide was used as positive control. Library compounds were measured for their ability to cause acute toxicity in the cell line, as reflected by a decrease in intracellular ATP levels, in a concentration-dependent manner. […] AC50 values were determined from concentration-response data modeled with the standard Hill equation.
qHTS protocol for CellTiter Glo lymphoblastoid cellular assay
[Step] [Parameter] [Value] [Description]
1. Reagent; 5 uL; 2500 lymphoblastoid cells/well
2. Time; 5 hr; 37 C incubation
4. Controls; 23 nL; Tetraoctylammonium bromide 6.4pM to 92 uM
5. Time; 24 hr; 37 C incubation
6. Reagent; 5 uL; CellTiter Glo reagent
7. Time; 30 min; Room Temperature
8. Detection; Luminescence; Viewlux plate reader
Keywords: cell viability, cytotoxicity, lymphoblastoid cell line, luminescence, NTPHTS, NTPHTS_NCGC, NIEHS, DSSTox, MLSMR, MLSCN, NIH Roadmap, qHTS, NCGC
As to `CNc1ccc(O)cc1`, the Potency was 10 µM (active).
Take `Oc1ccc2cc(SSc3ccc4cc(O)ccc4c3)ccc2c1`: the “activity change, negative = cytotoxicity” value is -44%.
With `O=C1OC(O)C(C(Cl)Cl)=C1Cl` (centres undefined), the Potency is 31.6 µM (active).
Same read-out and setting: then `CCCCCCCC[N+](CCCCCCCC)(CCCCCCCC)CCCCCCCC`, with 12.6 µM (active).
With `CCC(C)Nc1ccc(NC(C)CC)cc1` (centres undefined), the Potency was 7.94 µM (active).
Take `CO[C@H]1/C=C/O[C@@]2(C)Oc3c(C)c(O)c4c(O)c(c5c(c4c3C2=O)NC2(CCN(CC(C)C)CC2)N=5)=NC(=O)/C(C)=C\C=C\[C@H](C)[C@H](O)[C@@H](C)[C@@H](O)[C@@H](C)[C@H](OC(C)=O)[C@@H]1C`: the “activity change, negative = cytotoxicity” value was -24.7%.
The same measure, in the same setting: the value for `C/C=C1\C(=O)C[C@H]2[C@@H]3CCC4=CC(=O)CC[C@]4(C)[C@H]3CC[C@]12C` was -8.02%.
In the case of `Cc1cc(Nc2ccc(O)cc2)ccc1N`, the Potency is 50.1 µM (active).
Consider `c1ccc2c(c1)-c1cccc3c1c-2cc1ccccc13`, for which the “activity change, negative = cytotoxicity” value is -12.2%.
Turning to `C=CC(=O)OCCOCCOC(=O)C=C`, the Potency was 31.6 µM (active).
For the compound `CCCCCC/C(C=O)=C\c1ccccc1`, the “activity change, negative = cytotoxicity” value is -7.09%.
Take `Cc1cccc(O)c1C`: the “activity change, negative = cytotoxicity” value was -6.84%.
As for `CN(C)c1ccc(C2(c3ccc(N(C)C)cc3)OC(=O)c3cc(N(C)C)ccc32)cc1`, the “activity change, negative = cytotoxicity” value is 0.293%.
The same measure, in the same setting: the value for `Nc1ccc2cc3ccccc3cc2c1` was -15.4%.
Same read-out and setting: then `O=[N+]([O-])c1cc([N+](=O)[O-])c2ccc(S(=O)(=O)O)cc2c1O`, with -1.28%.
For the compound `Cc1cc(O)c(C(C)(C)C)cc1Sc1cc(C(C)(C)C)c(O)cc1C`, the Potency was 39.8 µM (active).
On the same count and under the same terms, then `O=C(/C=C/c1ccc(O)c(O)c1)OC1C[C@](O)(C(=O)O)C[C@@H](O)[C@H]1O` (some centres undefined), with “inactive”; and `CN1[C@H]2CC(OC(=O)[C@H](CO)c3ccccc3)C[C@H]1[C@H]1O[C@H]12` (some centres undefined), with “inactive”.
As for `C=C(C)c1ccccc1`, the “activity change, negative = cytotoxicity” value was -0.774%.
For `O=C=Nc1ccc(Cc2ccc(N=C=O)cc2)cc1`, the “activity change, negative = cytotoxicity” value was -3.44%.
`c1ccc2c(c1)ccc1cc3c(ccc4ccccc43)cc12`: the “activity change, negative = cytotoxicity” value was -13.7%.
In the case of `O=C(OCC(COC(=O)c1ccccc1)(COC(=O)c1ccccc1)COC(=O)c1ccccc1)c1ccccc1`, the “activity change, negative = cytotoxicity” value was -11.3%.
As for `O=Cc1ccc(Cl)c(Cl)c1`, the “activity change, negative = cytotoxicity” value is 1.66%.
Take `CC(=O)Nc1ccc(C(=O)CCl)cc1`: the Potency is 10 µM (active).
